The text below walks through data of PubChem BioAssay (Tox21).

Test [1] can be described thus: Nuclear factor erythroid 2-related factor 2/antioxidant responsive element (Nrf2/ARE) small molecule agonists: qHTS cell viability counter screen in human keratinocytes (AID 1919968; active = well fitted curve in the direction sought with a large enough effect in the repeat runs; an effect the other way counts as inactive or inconclusive; note: nearly all actives have a fitted effect of over 55% in size; note: potency is the fitted concentration of half-maximal effect). In outline:
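Seed 1,500 KeratinoSens cells per well, then incubate 5 h at 37 C/5% CO2. Add compounds in DMSO and incubate 23 h. Add CellTiter-Fluor, wait 1 h and read fluorescence.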
(qHTS replaces the single test concentration by a dilution series.)

Test [2] in a line: Nuclear factor erythroid 2-related factor 2/antioxidant responsive element (Nrf2/ARE) small molecule agonists: luciferase reporter gene qHTS assay in human keratinocytes (AID 1919969). Note: nearly all actives have a fitted effect of over 35% in size. Note: potency is the fitted concentration of half-maximal effect. Background: Reporter assays use an easily measured gene product as a stand-in for the process of interest.
The target of test [3] is Gonadotropin-releasing hormone receptor (Homo sapiens) (UniProt P30968). In words: Human gonadotropin-releasing hormone receptor (GnRHR) small molecule agonists, calcium flux assay in GnRHR-HEK293 cells (AID 1920063). Note: nearly all actives have a fitted effect of over 35% in size. In outline:
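Cells: HEK293 stably expressing human GnRHR. Steps: overnight (18 h) culture, 1 h calcium dye loading at 37 C, compound addition, kinetic fluorescence read at 480/540 nm. Each compound tested at 15 concentrations in triplicate.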
(In general: A change in cytosolic calcium serves as a functional read-out for many receptors and channels.)

In test [4] the target is KiSS-1 receptor (Homo sapiens) (UniProt Q969F8). Nature of the test: Human kisspeptin (KISS1R) small molecule agonists, calcium flux assay in KISS1R-HEK293 cells (AID 1920064; active = well fitted curve in the direction sought with a large enough effect in the repeat runs; an effect the other way counts as inactive or inconclusive). A digest of the protocol:
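Cells plated and incubated 18 h; dye added, 1 h at 37 C; compounds in DMSO pinned in; signal read at 480/540 nm every second for 3 min. Each compound tested at 15 concentrations in triplicate.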

The nature of test [5]: G protein-coupled receptor (GPCR) small molecule agonists, calcium flux assay: HEK293 wild type cell line counter screen (AID 1920065). In outline: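 Counter-screen of the Tox21 10K library for non-specific calcium release: dye-loaded cells received compounds in DMSO and were monitored by kinetic fluorescence (480/540 nm, 3 min). Fifteen concentrations, run in triplicate.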

Test [6] can be described thus: p53 small molecule agonists, cell-based qHTS assay with human liver microsomes: qHTS cell viability counter screen (AID 1963579). Note: nearly all actives have a fitted effect of over 45% in size. Note: potency is the fitted concentration of half-maximal effect. In outline:
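Metabolic activation used human liver microsomes and NADPH, both 0.5 mg/mL final, over 16 hours at 37 C on p53RE-bla cells (4,000/well). Cytotoxicity measured by CellTiter-Glo luminescence, 30 min at room temperature.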

The nature of test [7]: p53 small molecule agonists, cell-based qHTS assay: qHTS cell viability counter screen (AID 1963581). Note: nearly all actives have a fitted effect of over 45% in size. Note: potency is the fitted concentration of half-maximal effect. In outline: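 Cells: HCT-116 with p53 response element-driven beta-lactamase. Treatment: 16 h, 37 C, compounds in DMSO. Read: CellTiter-Glo luminescence after 30 min RT.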
Test [8] deals with 5-hydroxytryptamine receptor 2A (Homo sapiens) (UniProt P28223). In words: 5-hydroxytryptamine receptor 2A (HTR2A) small molecule antagonists, cell-based qHTS assay (AID 1963586). Note: nearly all actives have a fitted effect of over 45% in size. In outline: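 Antagonist-mode intracellular calcium assay: DOI (4 nM) added after 5 min compound pre-incubation at room temperature to dye-loaded HTR2A-CHO cells. Fluorescence followed for 3 min, sampled every second.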

For test [9] the target is unchanged. In words: 5-hydroxytryptamine receptor 2A (HTR2A) small molecule agonists, cell-based qHTS assay (AID 1963587). Note: nearly all actives have a fitted effect of over 30% in size. In outline:
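Kinetic calcium-flux fluorescence (2 min, 1 sec intervals) after compound addition in agonist mode. HTR2A-CHO cells were cultured 18 h, then dye-loaded 1 h at 37 C.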

Test [10] addresses Muscarinic acetylcholine receptor M1 (Homo sapiens) (UniProt P11229). Nature of the test: Cholinergic receptor muscarinic 1 (CHRM1) small molecule agonists, cell-based qHTS assay (AID 1963589). Note: nearly all actives have a fitted effect of over 35% in size. A digest of the protocol:
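Agonist-mode qHTS in CHO cells stably carrying human muscarinic M1. Intracellular calcium is tracked by fluorescence every second after compound transfer; each compound runs at 15 concentrations in three independent runs.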

Test [11] in a line: cAMP Responsive Elements (CRE) small molecule antagonists, cell-based qHTS assay (AID 1963591; active = well fitted inhibition curve with a large enough effect in the signal ratio in the repeat runs, not every such curve was filed as active; the % refers to the signal ratio). A digest of the protocol:
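Antagonist mode: test compounds are co-incubated with the adenylyl cyclase activator NKH477 (0.25 uM final) on CRE-bla HEK293T cells for 3 h at 37 °C, followed by LiveBLAzer substrate loading.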

In test [12] the target is Beta-2 adrenergic receptor (Homo sapiens) (UniProt P07550). Nature of the test: Adrenergic beta2 receptor (ADRB2) small molecule agonists, cell-based qHTS assay (AID 1963593).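 Note: CHO cells stably overexpressing human ADRB2.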 A digest of the protocol:
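CHO cells stably over-expressing ADRB2 were plated overnight at 37C, then dosed with compounds plus a stimulation mix containing 100uM IBMX and 25uM Ro-20-1724 for 0.5hr at room temperature. cAMP was measured by HTRF competition, 1hr.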

For test [13], the target named is D(2) dopamine receptor (Homo sapiens) (UniProt P14416). In words: Dopamine D2 receptor (DRD2) small molecule agonists, cell-based qHTS assay (AID 1963594). Note: nearly all actives have a fitted effect of over 35% in size. A digest of the protocol: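 cAMP accumulation in DRD2-HEK293 cells measured by HTRF after 1 h detection; compounds added 10 min before NKH477 (200nM […]) forskolin-analogue stimulation, 30 min at room temperature, with Ro20-1724 present at 0.1 mM final.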

Test [14] shares this target. Nature of the test: Dopamine D2 receptor (DRD2) small molecule antagonists, cell-based qHTS assay (AID 1963595; active = well fitted inhibition curve with a large enough effect in the signal ratio in the repeat runs, with a control signal flat; the % refers to the signal ratio). In outline: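 Stable D2 receptor HEK293 line, 24 h after seeding. Compound preincubated 10 min, then quinpirole (12 nM) with forskolin analogue NKH477 (200 nM), 30 min, room temperature. Detection by time-resolved FRET of cAMP.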
Test [15] deals with Muscarinic acetylcholine receptor M1 (Homo sapiens) (UniProt P11229). In words: Cholinergic receptor muscarinic 1 (CHRM1) small molecule antagonists, cell-based qHTS assay (AID 1963588). Note: nearly all actives have a fitted effect of over 40% in size. In outline:
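CHRM1-CHO calcium-flux assay, antagonist mode. Cells were seeded 18 h, dye-loaded 1 h at 37 C and given compound for 5 min at RT, then acetylcholine was added at 50nM. FDSS fluorescence was read 3 min; 15 concentrations, three runs.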

Test [16] in a line: cAMP Responsive Elements (CRE) small molecule agonists, cell-based qHTS assay (AID 1963590). In outline: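 Agonist mode qHTS in CRE-bla HEK 293T cells: compounds dosed from DMSO for 3 h at 37 C/5% CO2, followed by LiveBLAzer B/G FRET substrate for 2 h at room temperature.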
Test [17] concerns the target Beta-2 adrenergic receptor (Homo sapiens) (UniProt P07550). In words: Adrenergic beta2 receptor (ADRB2) small molecule antagonists, cell-based qHTS assay (AID 1963592). Note: series mostly up to about 92 µM; nearly all actives have a fitted effect of over 50% in size. In outline:
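Cells (CHO, stable ADRB2 overexpression) incubated 18-20hr at 37C; compounds added from DMSO; agonist mix (1nM isoproterenol, 100uM IBMX, 25uM Ro-20-1724) added; 0.5hr RT; d2-cAMP and anti-cAMP-cryptate added; 1hr RT; 665/615 nm read.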

Test [18] can be described thus: p53 small molecule agonists, cell-based qHTS assay with rat liver microsomes: qHTS cell viability counter screen (AID 1963580). Note: nearly all actives have a fitted effect of over 45% in size. In outline: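 Intracellular ATP, by CellTiter-Glo luminescence, defines viability. HCT-116 p53RE-bla cells, 4,000 per well, were compound-treated in the presence of rat liver microsomes and NADPH for 16 h at 37 C.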

Values without a mark were called inactive. Inconclusive results are not listed. Activity calls are given as the source filed them. Unless noted, calls come from the whole dose curve.

Sequence of Gonadotropin-releasing hormone receptor (Homo sapiens) (P30968 whole entry, looked up): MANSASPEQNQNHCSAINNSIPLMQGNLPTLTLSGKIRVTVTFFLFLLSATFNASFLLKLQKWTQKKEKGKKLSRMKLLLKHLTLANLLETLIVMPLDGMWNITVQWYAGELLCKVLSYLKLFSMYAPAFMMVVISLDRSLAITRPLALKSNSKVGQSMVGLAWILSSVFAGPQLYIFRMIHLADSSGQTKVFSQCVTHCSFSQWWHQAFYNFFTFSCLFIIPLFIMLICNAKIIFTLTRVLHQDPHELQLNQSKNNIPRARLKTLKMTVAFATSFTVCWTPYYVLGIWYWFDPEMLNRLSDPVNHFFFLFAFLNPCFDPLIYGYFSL
Sequence of KiSS-1 receptor (Homo sapiens) (Q969F8 whole entry, looked up): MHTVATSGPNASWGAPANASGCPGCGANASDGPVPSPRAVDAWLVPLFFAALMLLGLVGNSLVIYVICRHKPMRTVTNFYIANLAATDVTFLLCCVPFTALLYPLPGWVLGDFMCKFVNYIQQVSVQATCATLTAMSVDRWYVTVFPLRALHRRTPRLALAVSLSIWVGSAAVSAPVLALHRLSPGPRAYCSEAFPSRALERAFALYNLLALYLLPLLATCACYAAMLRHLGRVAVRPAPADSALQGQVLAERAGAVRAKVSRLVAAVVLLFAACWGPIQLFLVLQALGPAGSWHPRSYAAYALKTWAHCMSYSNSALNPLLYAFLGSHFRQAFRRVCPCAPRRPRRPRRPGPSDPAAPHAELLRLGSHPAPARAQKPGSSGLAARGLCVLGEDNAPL
Sequence of 5-hydroxytryptamine receptor 2A (Homo sapiens) (P28223 whole entry, looked up): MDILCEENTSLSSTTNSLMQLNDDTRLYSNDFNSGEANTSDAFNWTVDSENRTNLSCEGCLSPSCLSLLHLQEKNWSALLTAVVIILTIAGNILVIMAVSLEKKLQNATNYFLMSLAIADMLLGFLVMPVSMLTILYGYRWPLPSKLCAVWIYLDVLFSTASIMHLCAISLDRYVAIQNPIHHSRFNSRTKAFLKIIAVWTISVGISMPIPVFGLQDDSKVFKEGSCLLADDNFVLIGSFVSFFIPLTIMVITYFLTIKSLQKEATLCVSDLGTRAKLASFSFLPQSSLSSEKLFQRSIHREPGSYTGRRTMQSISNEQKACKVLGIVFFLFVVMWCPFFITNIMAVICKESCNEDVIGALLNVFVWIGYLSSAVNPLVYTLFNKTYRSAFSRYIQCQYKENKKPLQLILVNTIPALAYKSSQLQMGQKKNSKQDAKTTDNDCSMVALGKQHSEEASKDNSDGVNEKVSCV
Sequence of Muscarinic acetylcholine receptor M1 (Homo sapiens) (P11229 whole entry, looked up): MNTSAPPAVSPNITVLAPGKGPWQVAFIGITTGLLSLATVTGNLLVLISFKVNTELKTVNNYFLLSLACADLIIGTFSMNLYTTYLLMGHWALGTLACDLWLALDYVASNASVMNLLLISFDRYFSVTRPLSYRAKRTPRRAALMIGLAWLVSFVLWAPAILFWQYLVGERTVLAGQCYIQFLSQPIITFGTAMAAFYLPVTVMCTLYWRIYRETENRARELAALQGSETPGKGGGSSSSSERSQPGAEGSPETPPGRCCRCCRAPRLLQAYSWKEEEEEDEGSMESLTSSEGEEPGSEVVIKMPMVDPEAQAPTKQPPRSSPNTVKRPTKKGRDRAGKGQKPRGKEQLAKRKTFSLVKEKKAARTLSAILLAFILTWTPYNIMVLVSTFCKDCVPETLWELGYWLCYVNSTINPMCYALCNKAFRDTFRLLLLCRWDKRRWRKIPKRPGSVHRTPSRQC
Sequence of D(2) dopamine receptor (Homo sapiens) (P14416 whole entry, looked up): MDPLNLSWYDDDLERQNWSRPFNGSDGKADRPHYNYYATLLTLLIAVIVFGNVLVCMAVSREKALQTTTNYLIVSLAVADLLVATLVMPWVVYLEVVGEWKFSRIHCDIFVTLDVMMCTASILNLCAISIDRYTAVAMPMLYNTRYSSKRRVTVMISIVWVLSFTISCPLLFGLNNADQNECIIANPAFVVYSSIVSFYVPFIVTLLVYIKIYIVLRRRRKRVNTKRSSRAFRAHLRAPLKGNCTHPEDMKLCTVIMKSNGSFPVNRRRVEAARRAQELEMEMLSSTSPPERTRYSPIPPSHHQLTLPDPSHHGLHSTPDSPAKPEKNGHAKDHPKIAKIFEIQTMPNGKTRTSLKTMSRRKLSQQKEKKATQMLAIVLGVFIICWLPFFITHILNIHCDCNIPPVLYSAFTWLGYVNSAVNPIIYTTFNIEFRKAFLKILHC
Sequence of Beta-2 adrenergic receptor (Homo sapiens) (P07550 whole entry, looked up): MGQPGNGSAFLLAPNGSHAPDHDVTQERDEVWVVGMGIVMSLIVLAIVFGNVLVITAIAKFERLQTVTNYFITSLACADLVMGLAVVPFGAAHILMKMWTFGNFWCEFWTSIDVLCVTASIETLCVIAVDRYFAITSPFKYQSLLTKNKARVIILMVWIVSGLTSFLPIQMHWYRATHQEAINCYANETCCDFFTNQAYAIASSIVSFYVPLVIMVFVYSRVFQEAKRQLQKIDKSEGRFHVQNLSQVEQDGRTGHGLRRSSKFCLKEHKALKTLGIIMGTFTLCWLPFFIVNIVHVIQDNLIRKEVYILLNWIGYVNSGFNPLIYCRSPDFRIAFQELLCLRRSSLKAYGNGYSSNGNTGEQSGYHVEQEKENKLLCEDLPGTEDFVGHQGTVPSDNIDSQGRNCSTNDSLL

In the case of `CC(C)(C)N(NC(=O)c1ccc(Cl)cc1)C(=O)c1ccccc1`, the Potency entry in test [1], in test [2], in [3], in test [4], in test [5] and in test [6] was “inactive” each time. Also, the Potency result in test [7], in test [8], in [9], in test [10], in test [11] and in test [12] was “inactive” throughout. Further, the Potency result in [13] and in [14] was “inactive” each time.
As to `O.O.O.O=C([O-])[C@H]([O-])[C@@H]([O-])C(=O)[O-].O=C([O-])[C@H]([O-])[C@@H]([O-])C(=O)[O-].[K+].[K+].[Sb+3].[Sb+3]`, the Potency entry in test [1], in test [3], in test [4], in test [5], in [8] and in test [9] was “inactive” each time. In addition, the Potency result in test [15], in test [10], in test [16], in test [11], in [17] and in test [12] was “inactive” throughout. Besides, the Potency entry in [13] and in test [14] was “inactive” each time. Besides, the Potency in test [2] is 61.4 µM (active); in test [6], 36.5 µM (active).
Consider `OCCBr`, for which the Potency result in test [1], in [2], in test [3], in [4], in test [5] and in [6] was “inactive” each time. Besides, the Potency result in [18], in test [8], in test [9], in test [15], in test [10] and in test [16] was “inactive” each time. Moreover, the Potency result in test [11], in test [17], in test [13] and in test [14] was “inactive” throughout.
`CNC(=O)CSP(=O)(OC)OC`: the Potency result in [1], in [2], in [3], in test [4], in [5] and in test [6] was “inactive” throughout. The Potency entry in test [18], in test [8], in test [9], in test [15], in test [10] and in test [16] was “inactive” in each case. The Potency result in test [11], in test [17], in [12], in test [13] and in test [14] was “inactive” each time.
`CCn1cc[n+](C)c1` (tested in a mixture with another compound): the Potency entry in test [1], in test [2], in [3], in test [4], in test [5] and in [6] was “inactive” in each case. Further, the Potency entry in test [18], in test [8], in test [9], in test [15], in [10] and in test [16] was “inactive” in each case. In addition, the Potency result in test [11], in test [17], in test [12], in [13] and in test [14] was “inactive” each time.
For `O=[N+]([O-])c1cccc2c([N+](=O)[O-])cccc12`, the Potency result in [1], in test [3], in test [4], in [5], in test [18] and in [8] was “inactive” each time. Further, the Potency entry in test [9], in test [15], in test [10], in test [17], in [13] and in [14] was “inactive” each time. Besides, the Potency in [2] was 61.4 µM (active); in test [7] it was 23.1 µM (active).
On to `CCCCN(CCCC)C(=S)[S-].CCCCN(CCCC)C(=S)[S-].[Ni+2]`, for which the figures for the Potency in test [1] and in [2] were 8.42 µM (active) and 2.99 µM (active), respectively. Besides, the Potency entry in test [3], in [4], in test [5], in [18], in test [7] and in test [8] was “inactive” in each case. For the same molecule, the Potency result in test [9], in [15], in test [10], in test [16], in test [11] and in test [17] was “inactive” each time. In addition, the Potency result in test [12], in [13] and in test [14] was “inactive” each time.
As for `COCc1cnc(C2=NC(C)(C(C)C)C(=O)N2)c(C(=O)O)c1` (stereo not given), the Potency result in test [1], in test [2], in test [3], in [4], in test [5] and in test [6] was “inactive” throughout. For the same molecule, the Potency entry in test [18], in [8], in test [9], in test [10], in test [16] and in test [11] was “inactive” each time. Besides, the Potency result in test [17] and in test [14] was “inactive” each time.
As for `COP(=S)(Oc1cc(Cl)c(Br)cc1Cl)c1ccccc1` (stereo not given), the Potency entry in test [1], in test [3], in test [4], in [5], in [6] and in test [7] was “inactive” in each case. The Potency entry in test [8], in test [9], in test [15], in test [10], in test [11] and in [12] was “inactive” each time. The Potency entry in test [13] and in test [14] was “inactive” throughout. Also, the Potency in [2] is 48.6 µM (active).
